Each structure is given as a SMILES string. Values without a mark were called inactive.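 The calls were made as follows: active = RAM network inhibition above 8.4% in each of two replicates, 3 SD over the compound average; inconclusive = above 8.4% inhibition in only one replicate; inactive = 8.4% inhibition or less in each replicate.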

The experiment is described as follows: RAM signaling pathway blockade in yeast – S. cerevisiae, Pdr1DBD-CYC8 efflux-inhibited sensitized strain, primary screen (AID 1298).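 Also: 0% = DMSO untreated cells without growth and 100% = 10 µM 1-NA-PP1 full growth; higher means more yeast growth rescued from 5-FOA killing.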 As to conditions: S. cerevisiae cbk1-as DSE1-URA3 strain, 5-FOA growth OD615, 2 d; at 50 µM; hits give high values.
Regarding `Cc1ccc(C(=O)NCCNC(=O)CN2CCCC2)cc1`, the RAM network inhibition is 5.7%. In the case of `Cc1csc(NC(=O)NC2(C(F)(F)F)Oc3ccccc3O2)n1`, the RAM network inhibition was 5.12%. Regarding `CCOC(=O)N1CCN(C(=O)c2oc3ccc(S(=O)(=O)N4CCOCC4)cc3c2C)CC1`, the RAM network inhibition is 4.61%. For the compound `COc1cc(/C=N/n2cnnc2)ccc1OC(=O)c1cccnc1`, the RAM network inhibition was 0.57%. The same measure for `CN(CCNC(=O)c1cc2c(=O)n(C)c3ccccc3c2n1C)Cc1ccccc1`: -0.47%; for `Cc1ccc(N=Cc2c(O)n(C)c(=O)n(C)c2=O)nc1`: -0.87%.

On to `Cc1cc(NS(=O)(=O)c2ccccc2)cc(Cl)c1O`, for which the RAM network inhibition is 2.58%. For `CCS(=O)(=O)C(=C(Nc1ccc(OC)cc1)Nc1ccc(OC)cc1)S(=O)(=O)CC`, the RAM network inhibition was 7.21%. Take `O=C(CN1C(=O)c2ccccc2S1(=O)=O)N1CCN(c2ccccc2F)CC1`: the RAM network inhibition is 2.92%. On to `C/C(CC(O)c1ccc2ccccc2n1)=N/O` (stereo not given), for which the RAM network inhibition is 1.08%. `O=C(CCn1nnc2ccccc21)N1CCC(O)(c2cccc(F)c2)CC1`: the RAM network inhibition is 1.86%. For `COc1ccc(S(=O)(=O)N2CCCCC2C(=O)O)cc1OC` (stereo not given), the RAM network inhibition was 5.22%. Consider `COC(=O)c1c(NC(=O)Cc2cccs2)sc(C)c1C`, for which the RAM network inhibition is 9.13%. Then `CC(C)CC(NC(=O)C1CCCCC1)C(=O)NCc1ccccn1` (stereo not given), with -0.2%. The same measure for `COc1cccc(OCCOc2cccc(/C=N/n3cnnc3)c2)c1`: 0.36%; for `O=C(NCc1cccc(F)c1)c1noc2c1CCCC2`: 3.14%; for `COc1ccc(C)cc1NC(=O)CN(c1ccccc1)S(C)(=O)=O`: 5.82%.

In the case of `Cc1ccc(C(C)NC(=O)c2ccco2)cc1C` (stereo not given), the RAM network inhibition was -1.23%. For `Cc1cccc(-n2c(=O)[nH]c3c(C(N)=O)nc(-c4ccccc4Cl)nc32)c1`, the RAM network inhibition was 3.41%. Regarding `COc1cc(C(C)=O)ccc1OC(=O)C(C)N1C(=O)c2ccccc2C1=O` (stereo not given), the RAM network inhibition was 3.8%. Then `CCOC(=O)C(C(=O)Nc1cccc(C)n1)C1CCCCC1` (stereo not given), with 2.72%. Take `O=C(Oc1c(Cl)cc(Cl)c2cccnc12)N1CCCCC1`: the RAM network inhibition was -1.03%.

`O=C1N=C(c2ccccc2)C(c2ccccc2)N1` (stereo not given): the RAM network inhibition was 1.06%.

Turning to `Cc1cccc(N(C)C(=O)CCS(=O)(=O)c2cccc3nonc23)c1`, the RAM network inhibition was 5.74%.

For the compound `O=C(Cc1ccc(Cl)cc1)Nc1ccccc1CO`, the RAM network inhibition was 5.48%. Consider `CCCC(=O)Nc1cccc(C(=O)Nc2nccs2)c1`, for which the RAM network inhibition is 0.41%. The same measure for `CC(=O)c1c(C(C)=O)c(C)n(-c2nc(-c3ccccc3)c(C)s2)c1C`: 4.01%. For the compound `COc1ccc(CCNS(=O)(=O)c2ccc3c(c2)OCCO3)cc1OC`, the RAM network inhibition is 1.02%. In the case of `O=C(Nc1cccnc1)c1ccc(CN2CCc3ccccc3C2)cc1`, the RAM network inhibition was 2.06%.

Take `O=c1c2cnn(-c3ccccc3)c2nc(-c2ccco2)n1-c1ccccc1`: the RAM network inhibition is 8.81%.

For the compound `COc1ccc(OC)c(N(CC(=O)Nc2ccc3c(c2)OCO3)S(=O)(=O)c2ccccc2)c1`, the RAM network inhibition was 9.99%. On to `Cn1cnnc1SCC(=O)c1ccco1`, for which the RAM network inhibition is 3.27%.

`CCOC(=O)N1CCN(C(=O)CS(=O)(=O)c2cn(Cc3ccccc3C)c3ccccc23)CC1`: the RAM network inhibition is 8.81%.

For the compound `O=C(C1CC1)N1CCc2cc(Br)cc(S(=O)(=O)NCCN3CCOCC3)c21`, the RAM network inhibition was 2.57%. As for `c1ccc(-n2nnnc2-n2ccnc2)cc1`, the RAM network inhibition is 0.92%. With `Cc1oc(-c2cccc(Cl)c2)nc1CN1CCC(C(=O)N2CCN(c3ccccn3)CC2)CC1`, the RAM network inhibition is 4.79%.

Consider `O=C1CC(c2ccccc2)c2cc(O)ccc2O1` (stereo not given), for which the RAM network inhibition is 2.58%.

Take `CCC(C)C1C(C#N)=C(N)Oc2n[nH]c(C)c21` (stereo not given): the RAM network inhibition is 6.1%. As to `NC(=O)CNC1CC(=O)N(CCc2ccccc2)C1=O` (stereo not given), the RAM network inhibition is 1.69%. As to `Cc1csc(SCC(=O)c2ccc(S(=O)(=O)N3CCOCC3)cc2)n1`, the RAM network inhibition was 7.03%.

The values are drawn from PubChem BioAssay.
